Compound activity as filed in PubChem BioAssay.
Shown are actives, neighbours in structure and some others; about 7.3% of the full set was active somewhere.
NPC1 prom act – activates the NPC1 promoter. Huh7 NPC1 promoter luciferase reporter, 24 h. Potency, µM (titrated, usually from 9.22 µM), for inactives: top-dose activation, actives largely listed as activators. hit rate 2.4% among 320,000. AID 485313; further: % of control where 0% means no effect; nearly all actives have a fitted effect of over 60% in size
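Cells: Huh7 expressing luciferase under the NPC1 promoter, 1500/well. Seeded 2 h, compound added, incubated 24 h at 37 °C. Luciferase reagent, 10 min ambient, then luminescence.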
Rab9 promoter act – Rab9 promoter activation. Huh7 Rab9 promoter-luciferase reporter, luminescence, 24 h. Potency, µM (series often up to 9.22 µM), inactives show at the highest dose activation, negative = inhibition, actives largely listed as activators. hit rate 2.8% among 320,000. AID 485297; further: % of control where 0% means no effect; nearly all actives have a fitted effect of over 60% in size
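Cells were plated at 1500 per well in reduced-serum medium with 10% FBS and left 2 h. Compound in DMSO was then added for 24 h at 37 °C. Reporter signal was read by luminescence after 10 min with luciferase detection reagent.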
KinaseGlo FLuc – blocks Kinase-Glo luciferase, a counter-screen artifact; hit rate 0.28% among 200,000; Kinase-Glo luciferase, ATP luminescence, 8 min; Potency, µM (highest dose often 38.3 µM), for the others: at the top dose activity change, negative = inhibition, usual class: inhibitors; further: on the % scale 0 is the no-effect control and ±100 the full control effect; nearly all actives have a fitted effect of over 60% in size
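Recombinant Kinase-Glo luciferase, 10 uM ATP (linear range), luciferin; imidazole pH 7.2 / KCl / MgCl2 / Tween / BSA buffer; 8 min RT; luminescence.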
SMN2 splice enh – increases expression of the SMN2 splice variant; HEK293 SMN2-luciferase splicing reporter, luminescence, 30-36 h; Potency, µM (top dose mostly 46.1 µM), for inactives: at the top dose activity change, positive = activation, most hits filed as activators; hit rate 2.8% among 210,000; further: % of control where 0% means no effect; nearly all actives have a fitted effect of over 55% in size
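HEK293 cells carry an SMN2 minigene-luciferase reporter in which exon 7 inclusion puts luciferase in frame. Cells were seeded at 2000 cells/well, attached for 10-12 hours, then exposed to compounds for 30-36 hours at 37C before ONE-Glo luminescence.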
ELG1 genotoxic – genotoxicity induction in ELG1-luciferase HEK293T cells; HEK293T ELG1-luciferase reporter, luminescence, 16 h; Potency, µM (top dose mostly 46 µM), without a hit: at the top dose activity change, positive = activation, most hits filed as activators; hit rate 1.3% among 330,000; AID 504466; further: % of control where 0% means no effect; nearly all actives have a fitted effect of over 60% in size
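HEK293T cells expressing luciferase-tagged ELG1 were exposed to compound or DMSO vehicle for 16 hr at 37 °C and 5% CO2. Luciferase activity was then measured with ONE-Glo after 30 min at room temperature.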
FLuc counter – firefly luciferase modulation, counter-screen for miR-21 project; purified FLuc, Km substrates, luminescence inhibition; P08659; hit rate 6.9% among 360,000; Potency, µM (doses to about 57.5 µM), without a hit: at the highest dose activity change, negative = inhibition, hits mostly inhibitors;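 further: plate controls were vehicle for no effect and reference inhibitor for full effect; nearly all actives have a fitted effect of over 55% in size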
Target sequence (P08659 whole entry, looked up): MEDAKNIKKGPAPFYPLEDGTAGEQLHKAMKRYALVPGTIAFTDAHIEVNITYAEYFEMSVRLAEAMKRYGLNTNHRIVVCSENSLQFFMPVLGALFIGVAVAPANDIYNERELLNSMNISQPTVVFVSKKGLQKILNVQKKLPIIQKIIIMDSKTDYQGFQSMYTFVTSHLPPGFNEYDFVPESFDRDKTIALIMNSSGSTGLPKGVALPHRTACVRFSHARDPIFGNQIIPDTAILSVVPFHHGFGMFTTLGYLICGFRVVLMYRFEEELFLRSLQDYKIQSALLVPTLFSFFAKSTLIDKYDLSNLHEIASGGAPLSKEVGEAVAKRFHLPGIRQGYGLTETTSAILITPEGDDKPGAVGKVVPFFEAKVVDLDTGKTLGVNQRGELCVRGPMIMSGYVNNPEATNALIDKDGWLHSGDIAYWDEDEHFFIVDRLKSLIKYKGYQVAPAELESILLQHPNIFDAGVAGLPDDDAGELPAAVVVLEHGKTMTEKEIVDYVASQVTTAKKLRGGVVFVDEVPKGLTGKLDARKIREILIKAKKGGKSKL
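Biochemical qHTS of compounds, final roughly 60 µM downward over six points, against 10 nM purified firefly luciferase using Km concentrations of substrates (10 uM D-luciferin, 10 uM ATP) in Tris acetate pH 7.5 buffer; luminescence output.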
An asterisk follows results filed as active; ! = a repeat was not active; [ ] = another dose, or the depositor's remark. The call rests on the fitted dose curve; in most records, active means well fitted curve in the direction sought with a large enough effect; inconclusive means small, poorly fitted or top-dose-only effect, or another doubt; inactive means no such curve, though single readings can be large; an effect the other way counts as inactive or inconclusive. Potency means the concentration at half of the fitted maximal effect.

For COc1ccc(-c2nnc(SCC(=O)Nc3ccccc3OC)o2)cc1 the results were NPC1 prom act 2.82µM*, Rab9 promoter act 1.58µM*, KinaseGlo FLuc 0.2%, SMN2 splice enh 11.2µM*, ELG1 genotoxic inconclusive and FLuc counter 26.9µM*.
O=C(Nc1ccc2c(c1)OCO2)c1ccncc1 was read as NPC1 prom act 14.5%, Rab9 promoter act 23.4%, KinaseGlo FLuc -4.6%, SMN2 splice enh 2.4%, ELG1 genotoxic 9.2% and FLuc counter -19.5%.
For CCSc1ncc(Cl)c(C(=O)N2CCN(c3ccccc3OC)CC2)n1 the results were SMN2 splice enh -0.7% and FLuc counter -1.4%.
Nc1nonc1-c1nc2ccccc2n1Cc1c(Cl)cccc1Cl was read as SMN2 splice enh -14.1% and FLuc counter -1.8%.
`CCOC(=O)C1(CCCc2ccccc2)CCN(C(=O)CN2CCOC2=O)CC1` gave NPC1 prom act 0.7%, Rab9 promoter act -8.7%, KinaseGlo FLuc -3.8%, ELG1 genotoxic -1.2% and FLuc counter -1.5%.
`NC(=O)C1CCN(c2nc(-c3ccc(F)cc3)cs2)CC1` gave NPC1 prom act 2.24µM*!, Rab9 promoter act 1.41µM*!, ELG1 genotoxic 0.5% and FLuc counter 2.0%.
`C[C@@H]1CCCC(CC(=O)O)(CC(=O)O)C1` gave KinaseGlo FLuc -1.8%[7.66 µM] and SMN2 splice enh -12.0%[9.22 µM].
For CC(C)c1ccc(NC(=O)CSC2=Nc3ccccc3C3=NC(CC(=O)NCc4ccco4)C(=O)N23)cc1 (stereo unspecified) the results were FLuc counter -7.5%.
c1cncc(-c2nn[nH]n2)c1 was read as NPC1 prom act -2.5%, Rab9 promoter act -1.2%, KinaseGlo FLuc 1.8%, SMN2 splice enh -5.6%, ELG1 genotoxic 2.8% and FLuc counter 1.8%.
For CCn1c(CN2CCCCC2)nc2cc(NC(=O)c3cccc([N+](=O)[O-])c3)ccc21 the results were FLuc counter -1.3%.
`CCOC(=O)C(=O)Nc1cc(C)on1` gave NPC1 prom act 2.82µM*, Rab9 promoter act 1.58µM*, KinaseGlo FLuc 12.6µM*, ELG1 genotoxic inconclusive and FLuc counter 1.69µM*.
Screening O=C(Nc1ccc2oc(-c3cc(Br)ccc3Cl)nc2c1)c1cc2ccccc2o1 returned SMN2 splice enh -4.9% and FLuc counter 0.9%.
COc1ccc(C(=O)Nc2ccc(SC(F)F)cc2)cc1 was read as NPC1 prom act 2.24µM*, Rab9 promoter act 0.794µM*, KinaseGlo FLuc -0.2%, SMN2 splice enh inconclusive, ELG1 genotoxic inconclusive and FLuc counter 3.01µM*.
For Cc1ccc(-c2cc(C(=O)NCc3cccs3)no2)cc1 the results were NPC1 prom act inconclusive, Rab9 promoter act 2µM*, KinaseGlo FLuc 2.2%, SMN2 splice enh 22.3%, ELG1 genotoxic inconclusive and FLuc counter -10.2%.
C/C(=N\NC(=O)c1nn(C)c(C)c1Br)c1cccc(NC(=O)c2ccoc2C)c1 was read as NPC1 prom act 25.9%, Rab9 promoter act inconclusive, KinaseGlo FLuc -1.6%, SMN2 splice enh 9.2%, ELG1 genotoxic 15.7% and FLuc counter 2.39µM*.
Screening COc1ccc(/C=N/Nc2nc3ccccc3o2)cc1O returned NPC1 prom act inconclusive, Rab9 promoter act inconclusive, KinaseGlo FLuc -1.2%, SMN2 splice enh inconclusive, ELG1 genotoxic 0.92µM* and FLuc counter 0.953µM*.
Oc1ccc(/C=N/NC(=S)Nc2cccnc2)c(O)c1 was read as NPC1 prom act -2.1%, Rab9 promoter act -17.5%, KinaseGlo FLuc 0.9%, SMN2 splice enh -91.8%, ELG1 genotoxic inconclusive and FLuc counter 21.3µM*.
Screening Cc1cc(S(=O)(=O)C(CNC(=O)c2ccc(OC(C)C)cc2)c2cccs2)ccc1F (stereo unspecified) returned FLuc counter -12.9%.
Screening N[C@H](C(=O)O)[C@H]1C[C@H]1C(=O)O returned SMN2 splice enh -13.4%.
For c1ccc(CSc2nnc(Cc3ccccc3)o2)cc1 the results were NPC1 prom act 18.9%, Rab9 promoter act inconclusive, KinaseGlo FLuc -2.0%, SMN2 splice enh inconclusive, ELG1 genotoxic inconclusive and FLuc counter 23.9µM*.
Screening Cc1ccc2nc(NC(=O)C3CCCN(S(=O)(=O)c4cnc[nH]4)C3)sc2c1 (stereo unspecified) returned NPC1 prom act inconclusive, Rab9 promoter act inconclusive, KinaseGlo FLuc 1.5%, SMN2 splice enh inconclusive, ELG1 genotoxic 5.0% and FLuc counter 12µM*.
`Cc1nn(-c2nc(-c3ccc(F)cc3)cc(C(F)(F)F)n2)c(C)c1Br` gave SMN2 splice enh -18.7% and FLuc counter 2.9%.
Screening Cc1ccc(C(=O)Cc2nc3ccccc3[nH]2)cc1 returned NPC1 prom act 2µM*, Rab9 promoter act 4.47µM*, ELG1 genotoxic 3.55µM* and FLuc counter 6.01µM*.
O=C(Nc1cccc(NC(=O)c2ccc(Cl)cc2Cl)c1)c1cccnc1 was read as NPC1 prom act -4.9%, Rab9 promoter act -4.6%, ELG1 genotoxic -9.4% and FLuc counter 13.5µM*.
Screening Cc1cccc(OCCSc2nc(-c3cccs3)nc3cc(=O)[nH]n23)c1 returned FLuc counter 15.1µM*.
`COc1ccccc1OCCNC(=O)c1cccc(S(=O)(=O)N2CCN(C)CC2)c1` gave NPC1 prom act -4.5%, Rab9 promoter act 1.1%, ELG1 genotoxic 11.7% and FLuc counter 13.5µM*.
For O=C(NCc1cn2ccccc2n1)c1ccc2c(c1)OCO2 the results were NPC1 prom act -3.0%, Rab9 promoter act 2.0%, KinaseGlo FLuc 4.8%, SMN2 splice enh -6.6%, ELG1 genotoxic 1.4% and FLuc counter -0.9%.
`Cc1ccc(NC(=O)Cn2c(=O)n(-c3ccccc3)c(=O)c3ccc(C(=O)NCc4ccc5c(c4)OCO5)cc32)c(C)c1` gave SMN2 splice enh -14.5% and FLuc counter -0.4%.
Screening O=C(O)C1CC(c2ccccc2)=Nc2ccccc2S1 (stereo unspecified) returned NPC1 prom act inconclusive, Rab9 promoter act inconclusive, ELG1 genotoxic inconclusive and FLuc counter 16.9µM*.
Screening Cc1cc2ccccn2c1C(=O)Nc1cccc(Cl)c1 returned NPC1 prom act -18.1%, Rab9 promoter act 28.0%, KinaseGlo FLuc -3.5%, SMN2 splice enh 26.6%, ELG1 genotoxic 12.4% and FLuc counter 13.5µM*.
For COc1ccc(-c2nn(-c3ccccc3)cc2/C=N/NC(=O)c2cccc(S(=O)(=O)Nc3ccccc3OC)c2)cc1 the results were NPC1 prom act 14.0%, Rab9 promoter act 15.6%, KinaseGlo FLuc -0.9%, SMN2 splice enh inconclusive, ELG1 genotoxic 1.7% and FLuc counter -1.9%.
Screening N/C(=N/OC(=O)c1ccc(Cl)cc1)c1ncc([N+](=O)[O-])s1 returned NPC1 prom act 25.0%, Rab9 promoter act inconclusive, ELG1 genotoxic 7.1% and FLuc counter inconclusive.
For Cc1ccccc1NC(=O)c1onc2c1CCCC2 the results were NPC1 prom act 4.47µM*, Rab9 promoter act 2.51µM*, KinaseGlo FLuc inconclusive, SMN2 splice enh inconclusive, ELG1 genotoxic inconclusive and FLuc counter 6.01µM*.
For COc1cccc(C(=O)Nc2cccc(NC(=O)c3ccccc3Cl)c2)c1 the results were NPC1 prom act -1.3%, Rab9 promoter act 10.4%, ELG1 genotoxic -7.9% and FLuc counter 15.1µM*.
